# Measured values taken from PubChem BioAssay (EPA / NIEHS).
# Inconclusive results are not listed. Calls of active or inactive are those of the source. Rule for the calls: active = hit-call score of the fitted dose curve at least 0.9, where 1 is the maximum; inconclusive = response in the unintended direction; inactive = score below 0.9.
# Legend:
# [1] = molecular target: human Phosphatase and Tensin Homolog (PTEN), PTEN (gene 5728) (UniProt P60484); assay: NVS_ENZ_hPTEN: NovaScreen (NVS) Enzymatic Assay for human Phosphatase and Tensin Homolog (PTEN) (AID 2283203)
# Summary of the method: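 Cell-free recombinant human PTEN with fluorescent substrate; product separated by electrophoretic mobility shift and read by fluorescence 1 h after dosing. Primary screen in duplicate at 25 uM, actives followed in concentration series versus DMSO.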
# [2] = system: rat Monoamine Oxidase, MAO-A, Central (MAOAC), gene 29253; assay: NVS_ENZ_rMAOAC: NovaScreen (NVS) Enzymatic Assay for rat Monoamine Oxidase, MAO-A, Central (MAOAC) (AID 2283243);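 note: potency refers to inhibition seen as signal drop below DMSO baseline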
# Summary of the method: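 Rat brain tissue extract used as enzyme source in a cell-free radiometric assay, read by scintillation counting 1.5 hours after dosing. Loss of signal relative to DMSO baseline scored; primary screen at 25 uM in duplicate, actives followed up in concentration series.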
# [3] = molecular target: human Raf-1 Proto-Oncogene, serine/threonine Kinase (RAF1), RAF1 (gene 5894) (UniProt P04049); assay: NVS_ENZ_hRAF1: NovaScreen (NVS) Enzymatic Assay for human Raf-1 Proto-Oncogene, serine/threonine Kinase (RAF1) (AID 2283216)
# Summary of the method: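 Cell-free recombinant kinase with specific fluorescent substrate, product separated by electrophoretic mobility shift; read 1 h after dosing. Primary screen at 25 uM in duplicate; hits then run in concentration-response up to 50 uM, fitted as loss of signal versus DMSO.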
# [4] = molecular target: human Tyrosine Protein Kinase Receptor Tie-2 (Tie2), TEK (gene 7010) (UniProt Q02763); assay: NVS_ENZ_hTie2: NovaScreen (NVS) Enzymatic Assay for human Tyrosine Protein Kinase Receptor Tie-2 (Tie2) (AID 2283225)
# Summary of the method: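 Recombinant human Tie2 kinase activity was read cell-free by fluorescence with electrophoretic mobility shift, 1 hour after dosing. The screen used 25 uM in duplicate, then concentration-response up to 50 uM. Signal loss was scored against DMSO.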
# [5] = molecular target: Voltage-dependent N-type calcium channel subunit alpha-1B (Rattus norvegicus) (UniProt Q02294); assay: NVS_IC_rCaChN: NovaScreen (NVS) Ion Channel Assay for rat Calcium Channel, Type N (CaChN) (AID 2283317)
# [6] = molecular target: rat Oxytocin Receptor (OXT), Oxtr (gene 25342) (UniProt P70536); assay: NVS_GPCR_rOXT: NovaScreen (NVS) G Protein-Coupled Receptor Assay for rat Oxytocin Receptor (OXT) (AID 2283330)
# Summary of the method: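 Radioligand displacement on rat uterine membranes, 1 h incubation, filter-based scintillation counting. Chemicals were screened in duplicate at 25 uM, and those passing threshold were retested in concentration-response up to 50 uM. Loss of binding was fitted versus DMSO.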
# [7] = molecular target: rat Monoamine Oxidase, MAO-B, Central (MAOBC), Maob (gene 25750) (UniProt P19643); assay: NVS_ENZ_rMAOBC: NovaScreen (NVS) Enzymatic Assay for rat Monoamine Oxidase, MAO-B, Central (MAOBC) (AID 2283238)
# Summary of the method: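 Compounds were first tested in duplicate at 25 uM against MAO-B from rat brain tissue; those passing the inhibition threshold were retested in concentration series up to 50 uM. Radiodetection by scintillation counting at 1.17 h, analysed against DMSO baseline.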
# [8] = read-out: xenobiotic metabolism (CYP2C9), CYP2C9 (gene 1559); assay: CLD_CYP2C9_6hr: CellzDirect (CLD) Gene Expression Assay for xenobiotic metabolism (CYP2C9) at 6 hours (AID 2283664)
# Summary of the method: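 Primary human hepatocytes dosed daily with test chemicals at multiple concentrations; harvested at 6 h. CYP2C9 mRNA induction measured by qNPA chemiluminescence. Gain of signal fitted against 0.2% DMSO vehicle; cytotoxicity annotated from phase-contrast morphology.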
# [9] = molecular target: rat Adenylate Cyclase, Forskolin Stimulated, Adcy5 (gene 64532) (UniProt Q04400); assay: NVS_ENZ_rACFSKBinding: NovaScreen (NVS) Enzymatic Assay for rat Adenylate Cyclase, Forskolin Stimulated (AID 2283232)
# Summary of the method: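 Rat forebrain membrane preparation, cell-free, read 1 h after dosing by filter-based scintillation counting. Primary screen in duplicate at 25 uM; actives (e.g. ≥30% inhibition) rerun in concentration-response up to 50 uM; fit versus DMSO.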
# [10] = molecular target: rat Monoamine Oxidase, MAO-B, Peripheral (MAOBP), Maob (gene 25750) (UniProt P19643); assay: NVS_ENZ_rMAOBP: NovaScreen (NVS) Enzymatic Assay for rat Monoamine Oxidase, MAO-B, Peripheral (MAOBP) (AID 2283242)
# [11] = molecular target: rat Corticotropin Releasing Factor Receptor (CRF), Crhr1 (gene 58959) (UniProt P35353); assay: NVS_GPCR_rCRF: NovaScreen (NVS) G Protein-Coupled Receptor Assay for rat Corticotropin Releasing Factor Receptor (CRF) (AID 2283300)
# Summary of the method: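 Rat cortical membranes used as receptor source in a radioligand competitive displacement binding assay; scintillation read 2 h after dosing. Primary screen run in duplicate at 25 uM; loss of signal versus DMSO baseline indicates binding.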
# [12] = molecular target: human Protein Tyrosine Phosphatase Receptor Type C (PTPRC), PTPRC (gene 5788) (UniProt P08575); assay: NVS_ENZ_hPTPRC: NovaScreen (NVS) Enzymatic Assay for human Protein Tyrosine Phosphatase Receptor Type C (PTPRC) (AID 2283212)
# Summary of the method: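 Yeast-extracted human PTPRC used in a cell-free colorimetric enzyme activity read-out, 1 h after dosing. Primary screen in duplicate at 25 uM; actives rerun in concentration-response up to 50 uM, DMSO as baseline.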
# [13] = molecular target: Norway rat Vesicular Monoamine Transporter (VMAT2), neurotransmitter transporter, Slc18a2 (gene 25549) (UniProt Q01827); assay: NVS_TR_rVMAT2: NovaScreen (NVS) Transporter Assay for Norway rat Vesicular Monoamine Transporter (VMAT2), neurotransmitter transporter (AID 2283376);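 note: actives lower the bound radioligand signal below the DMSO level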
# Summary of the method: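 Tissue: rat forebrain extract. Format: competitive radioligand binding, cell-free. Timepoint: 1 h. Readout: filter radiodetection/scintillation. Screen: 25 uM in duplicate, then concentration series for actives. Baseline: DMSO.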
# [14] = molecular target: human Protein Tyrosine Phosphatase Non-receptor Type 2 (PTPN2), PTPN2 (gene 5771) (UniProt P17706); assay: NVS_ENZ_hPTPN2: NovaScreen (NVS) Enzymatic Assay for human Protein Tyrosine Phosphatase Non-receptor Type 2 (PTPN2) (AID 2283207)
# Summary of the method: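 Cell-free recombinant enzyme with fluorescent substrate, product separated by electrophoretic mobility shift; read 1 h after dosing. Primary screen single concentration (25 uM) in duplicate; actives followed in concentration series; loss of signal versus DMSO.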
# [15] = molecular target: rat Acetylcholinesterase (AChE), Ache (gene 83817) (UniProt P37136); assay: NVS_ENZ_rAChE: NovaScreen (NVS) Enzymatic Assay for rat Acetylcholinesterase (AChE) (AID 2283233)
# Summary of the method: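 Rat brain membrane acetylcholinesterase activity measured colorimetrically 0.33 h after compound addition, loss of signal relative to DMSO. Primary screen in duplicate at 25 uM; actives re-run as concentration-response with 50 uM top concentration.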
# [16] = system: guinea pig Atrionatriuretic Peptide Receptor A (ANPA), gene 100135578; assay: NVS_GPCR_gANPA: NovaScreen (NVS) G Protein-Coupled Receptor Assay for guinea pig Atrionatriuretic Peptide Receptor A (ANPA) (AID 2283291)
# Summary of the method: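 Radioligand binding to guinea pig cerebellar membranes was measured after 1 h by filter-based scintillation counting. Chemicals were tested in duplicate at 25 uM, with hits run in concentration-response to a maximum of 50 uM. Binding loss was fitted against DMSO.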
# Chain of human Tyrosine Protein Kinase Receptor Tie-2 (Tie2), TEK (gene 7010) (Q02763 whole entry, looked up): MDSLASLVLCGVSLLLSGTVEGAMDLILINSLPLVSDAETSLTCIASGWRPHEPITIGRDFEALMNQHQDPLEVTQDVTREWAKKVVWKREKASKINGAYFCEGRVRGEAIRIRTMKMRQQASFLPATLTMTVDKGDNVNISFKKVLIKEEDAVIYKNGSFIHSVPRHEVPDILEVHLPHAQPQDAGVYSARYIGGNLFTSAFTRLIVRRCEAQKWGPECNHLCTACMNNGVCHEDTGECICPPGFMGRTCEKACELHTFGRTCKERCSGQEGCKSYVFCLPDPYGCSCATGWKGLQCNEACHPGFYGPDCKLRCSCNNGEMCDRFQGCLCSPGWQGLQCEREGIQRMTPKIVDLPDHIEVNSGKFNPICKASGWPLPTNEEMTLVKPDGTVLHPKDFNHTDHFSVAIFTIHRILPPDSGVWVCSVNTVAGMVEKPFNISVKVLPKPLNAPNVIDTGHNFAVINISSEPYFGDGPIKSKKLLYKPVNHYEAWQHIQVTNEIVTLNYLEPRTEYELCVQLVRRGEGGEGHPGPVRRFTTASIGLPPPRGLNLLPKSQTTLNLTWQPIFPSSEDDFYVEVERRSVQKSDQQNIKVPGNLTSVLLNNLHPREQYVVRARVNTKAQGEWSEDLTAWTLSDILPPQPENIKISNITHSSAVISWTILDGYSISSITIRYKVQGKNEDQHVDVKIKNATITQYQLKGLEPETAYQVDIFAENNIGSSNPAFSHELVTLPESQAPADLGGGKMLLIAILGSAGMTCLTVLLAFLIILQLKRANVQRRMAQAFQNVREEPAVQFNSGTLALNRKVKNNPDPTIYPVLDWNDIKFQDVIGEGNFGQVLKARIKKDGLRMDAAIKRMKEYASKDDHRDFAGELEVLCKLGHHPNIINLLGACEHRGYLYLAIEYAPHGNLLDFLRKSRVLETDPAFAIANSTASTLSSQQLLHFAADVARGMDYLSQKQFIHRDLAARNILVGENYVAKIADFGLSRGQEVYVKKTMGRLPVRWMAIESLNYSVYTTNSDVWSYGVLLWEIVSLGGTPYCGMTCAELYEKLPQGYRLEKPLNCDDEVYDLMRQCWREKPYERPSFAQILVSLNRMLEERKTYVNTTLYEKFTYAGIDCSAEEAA
# Chain of rat Acetylcholinesterase (AChE), Ache (gene 83817) (P37136 whole entry, looked up): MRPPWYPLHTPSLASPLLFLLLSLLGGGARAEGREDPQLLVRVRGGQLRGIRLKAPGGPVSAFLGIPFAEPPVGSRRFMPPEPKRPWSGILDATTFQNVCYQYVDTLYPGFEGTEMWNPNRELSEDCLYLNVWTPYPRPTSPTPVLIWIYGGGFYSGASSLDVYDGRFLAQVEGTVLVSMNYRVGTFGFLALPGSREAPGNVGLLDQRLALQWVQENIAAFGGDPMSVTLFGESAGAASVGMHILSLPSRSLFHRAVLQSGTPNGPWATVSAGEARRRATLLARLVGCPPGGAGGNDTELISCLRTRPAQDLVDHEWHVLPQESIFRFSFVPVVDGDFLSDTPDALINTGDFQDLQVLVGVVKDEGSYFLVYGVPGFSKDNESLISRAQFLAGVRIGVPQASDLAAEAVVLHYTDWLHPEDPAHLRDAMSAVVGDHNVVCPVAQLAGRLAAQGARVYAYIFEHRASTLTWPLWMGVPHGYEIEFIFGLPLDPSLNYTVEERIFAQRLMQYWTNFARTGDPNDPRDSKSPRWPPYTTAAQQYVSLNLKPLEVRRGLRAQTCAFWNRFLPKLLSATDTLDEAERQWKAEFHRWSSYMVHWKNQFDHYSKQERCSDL
# Chain of human Phosphatase and Tensin Homolog (PTEN), PTEN (gene 5728) (P60484 whole entry, looked up): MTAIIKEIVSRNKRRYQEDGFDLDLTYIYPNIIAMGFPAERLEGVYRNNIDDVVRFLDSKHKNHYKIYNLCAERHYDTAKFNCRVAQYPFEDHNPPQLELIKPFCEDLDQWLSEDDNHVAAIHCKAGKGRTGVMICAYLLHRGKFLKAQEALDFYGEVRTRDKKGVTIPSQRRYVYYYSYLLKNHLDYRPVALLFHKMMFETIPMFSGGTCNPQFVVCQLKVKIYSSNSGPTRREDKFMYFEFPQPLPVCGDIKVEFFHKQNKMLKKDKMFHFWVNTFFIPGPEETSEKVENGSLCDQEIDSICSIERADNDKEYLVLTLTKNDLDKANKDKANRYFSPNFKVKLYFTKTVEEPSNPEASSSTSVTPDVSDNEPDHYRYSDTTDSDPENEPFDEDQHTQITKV
# Chain of human Protein Tyrosine Phosphatase Receptor Type C (PTPRC), PTPRC (gene 5788) (P08575 whole entry, looked up): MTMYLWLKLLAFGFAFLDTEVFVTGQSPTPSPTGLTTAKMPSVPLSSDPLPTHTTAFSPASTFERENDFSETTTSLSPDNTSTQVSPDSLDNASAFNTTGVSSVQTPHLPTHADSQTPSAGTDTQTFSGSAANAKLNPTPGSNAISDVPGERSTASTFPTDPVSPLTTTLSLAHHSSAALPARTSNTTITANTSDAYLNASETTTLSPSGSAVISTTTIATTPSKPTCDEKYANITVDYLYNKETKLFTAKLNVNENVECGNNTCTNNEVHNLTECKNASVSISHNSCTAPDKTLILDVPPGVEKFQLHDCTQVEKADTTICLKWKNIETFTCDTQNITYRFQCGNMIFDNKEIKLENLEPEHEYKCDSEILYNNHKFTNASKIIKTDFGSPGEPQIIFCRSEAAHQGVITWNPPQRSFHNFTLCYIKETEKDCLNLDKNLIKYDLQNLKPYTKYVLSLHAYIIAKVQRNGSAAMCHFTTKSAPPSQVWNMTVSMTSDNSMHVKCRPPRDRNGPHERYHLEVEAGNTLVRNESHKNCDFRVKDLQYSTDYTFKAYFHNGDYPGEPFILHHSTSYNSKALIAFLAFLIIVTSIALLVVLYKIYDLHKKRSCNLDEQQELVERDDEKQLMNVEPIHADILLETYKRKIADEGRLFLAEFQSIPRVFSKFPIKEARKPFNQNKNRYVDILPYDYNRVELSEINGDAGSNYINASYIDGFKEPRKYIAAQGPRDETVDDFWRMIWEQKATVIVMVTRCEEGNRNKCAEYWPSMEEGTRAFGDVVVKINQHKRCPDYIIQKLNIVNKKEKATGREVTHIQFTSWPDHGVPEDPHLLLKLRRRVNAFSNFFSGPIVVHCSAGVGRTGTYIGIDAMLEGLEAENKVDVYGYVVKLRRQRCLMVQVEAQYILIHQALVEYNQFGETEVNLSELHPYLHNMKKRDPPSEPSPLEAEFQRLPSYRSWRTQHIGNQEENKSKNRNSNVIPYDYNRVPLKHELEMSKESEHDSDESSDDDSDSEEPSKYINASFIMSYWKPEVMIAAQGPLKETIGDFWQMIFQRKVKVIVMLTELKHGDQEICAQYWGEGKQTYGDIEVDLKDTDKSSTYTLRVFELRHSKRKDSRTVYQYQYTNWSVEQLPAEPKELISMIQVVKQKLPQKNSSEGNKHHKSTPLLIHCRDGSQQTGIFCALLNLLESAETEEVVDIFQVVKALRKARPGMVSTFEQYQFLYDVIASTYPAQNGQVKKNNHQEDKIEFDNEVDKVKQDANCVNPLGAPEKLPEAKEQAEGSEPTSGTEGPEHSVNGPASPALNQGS
# Chain of rat Monoamine Oxidase, MAO-B, Peripheral (MAOBP), Maob (gene 25750) (P19643 whole entry, looked up): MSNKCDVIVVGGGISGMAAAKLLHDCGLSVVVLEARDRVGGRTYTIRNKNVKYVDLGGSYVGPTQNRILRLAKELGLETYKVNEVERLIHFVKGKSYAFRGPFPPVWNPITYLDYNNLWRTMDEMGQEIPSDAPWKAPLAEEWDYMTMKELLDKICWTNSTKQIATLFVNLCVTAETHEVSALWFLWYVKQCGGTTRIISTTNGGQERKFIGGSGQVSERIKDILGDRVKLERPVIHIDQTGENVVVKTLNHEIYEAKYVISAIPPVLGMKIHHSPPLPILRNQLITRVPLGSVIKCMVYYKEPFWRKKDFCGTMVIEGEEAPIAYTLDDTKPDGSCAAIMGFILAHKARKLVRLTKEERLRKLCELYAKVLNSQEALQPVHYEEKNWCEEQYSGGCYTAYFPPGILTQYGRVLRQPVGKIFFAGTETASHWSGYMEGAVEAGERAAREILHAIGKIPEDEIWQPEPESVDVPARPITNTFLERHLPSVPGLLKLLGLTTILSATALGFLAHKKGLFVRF
# Chain of human Raf-1 Proto-Oncogene, serine/threonine Kinase (RAF1), RAF1 (gene 5894) (P04049 whole entry, looked up): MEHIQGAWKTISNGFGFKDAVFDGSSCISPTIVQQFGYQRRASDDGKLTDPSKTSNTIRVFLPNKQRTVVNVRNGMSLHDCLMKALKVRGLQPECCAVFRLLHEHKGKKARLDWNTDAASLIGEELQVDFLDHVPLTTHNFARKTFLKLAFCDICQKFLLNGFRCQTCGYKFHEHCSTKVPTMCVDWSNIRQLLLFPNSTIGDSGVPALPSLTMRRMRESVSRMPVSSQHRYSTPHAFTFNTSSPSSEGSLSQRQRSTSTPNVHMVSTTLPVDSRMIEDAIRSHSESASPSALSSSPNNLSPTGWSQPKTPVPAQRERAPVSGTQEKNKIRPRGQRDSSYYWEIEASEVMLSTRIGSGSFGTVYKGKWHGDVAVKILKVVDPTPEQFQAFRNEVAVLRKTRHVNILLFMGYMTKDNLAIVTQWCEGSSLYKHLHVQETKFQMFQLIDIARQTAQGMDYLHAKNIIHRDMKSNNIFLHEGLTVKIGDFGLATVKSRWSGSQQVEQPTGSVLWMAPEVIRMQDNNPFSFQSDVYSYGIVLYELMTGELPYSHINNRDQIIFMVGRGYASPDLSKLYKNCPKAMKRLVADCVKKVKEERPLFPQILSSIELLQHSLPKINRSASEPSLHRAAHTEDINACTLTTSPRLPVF
# Chain of rat Oxytocin Receptor (OXT), Oxtr (gene 25342) (P70536 whole entry, looked up): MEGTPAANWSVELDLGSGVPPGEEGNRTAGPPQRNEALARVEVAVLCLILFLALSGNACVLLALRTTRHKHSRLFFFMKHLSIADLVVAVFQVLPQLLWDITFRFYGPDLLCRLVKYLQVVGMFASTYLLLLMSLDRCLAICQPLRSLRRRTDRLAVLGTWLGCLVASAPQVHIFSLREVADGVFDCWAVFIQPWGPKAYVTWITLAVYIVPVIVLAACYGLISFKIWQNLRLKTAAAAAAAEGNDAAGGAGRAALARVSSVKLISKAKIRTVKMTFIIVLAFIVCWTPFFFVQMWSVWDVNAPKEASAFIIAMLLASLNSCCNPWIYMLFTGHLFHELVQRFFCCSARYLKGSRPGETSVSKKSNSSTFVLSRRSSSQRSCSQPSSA
smiles,measurement,setting,value
CN(CCOc1ccc(CC2SC(=O)NC2=O)cc1)c1ccccn1 (stereo not drawn),outcome,[1],inactive
same,AC50,[2],12.9 µM (active)
COC(=O)c1c(Cl)nn(C)c1S(=O)(=O)NC(=O)Nc1nc(OC)cc(OC)n1,outcome,[3],inactive
CC(=O)OCCC(C)C,outcome,[4],inactive
same,outcome,[5],inactive
OCCOCCOCCO,outcome,[1],inactive
same,outcome,[6],inactive
CCCCC(CC)CN1C(=O)C2C3C=CC(C3)C2C1=O (stereo not drawn),outcome,[3],inactive
same,outcome,[7],inactive
same,outcome,[8],inactive
Cc1cc2c(cc1C(F)(F)F)N(C(=O)Nc1ccc(Oc3cccnc3C)nc1)CC2,AC50,[3],6.86 µM (active)
O=c1[nH]sc2ccccc12,AC50,[9],16.2 µM (active)
same,AC50,[10],19.2 µM (active)
same,AC50,[11],17 µM (active)
CCCC[C@H]1CN(CC2CCOCC2)C(=O)OC12CCN(C1(C)CCN(C(=O)c3c(C)ncnc3C)CC1)CC2,outcome,[12],inactive
same,outcome,[10],inactive
c1ccc2ncccc2c1,outcome,[3],inactive
OC12N=C(c3ccccc3)SC1Cc1cc(Cl)ccc12 (stereo not drawn),AC50,[12],21.3 µM (active)
CCCCCCC(=O)OCC,outcome,[12],inactive
Nc1ccc(S(=O)(=O)Nc2nccs2)cc1,outcome,[1],inactive
same,outcome,[13],inactive
C[C@@H]1C[C@H]2[C@@H]3CCC4=CC(=O)C=C[C@]4(C)[C@@]3(F)[C@@H](O)C[C@]2(C)[C@@]1(O)C(=O)COP(=O)(O)O,AC50,[12],15.3 µM (active)
same,outcome,[3],inactive
same,outcome,[5],inactive
Nc1nc2ncc(CNc3ccc(C(=O)N[C@@H](CCC(=O)O)C(=O)O)cc3)nc2c(=O)[nH]1,AC50,[12],15.8 µM (active)
O=C(O)CC(O)C(=O)O (stereo not drawn),outcome,[14],inactive
Nc1ccc(N)c([N+](=O)[O-])c1,outcome,[15],inactive
O=C=Nc1cccc2c(N=C=O)cccc12,outcome,[1],inactive
CCCCCCCCCC,outcome,[1],inactive
same,outcome,[15],inactive
same,outcome,[2],inactive
same,outcome,[16],inactive
same,outcome,[5],inactive
same,outcome,[6],inactive
COc1ccc(/C=C/S(=O)(=O)NC(=O)c2ccc(C)cc2Cl)cc1,outcome,[3],inactive
same,outcome,[4],inactive
CC(C)c1ccc(C(=O)N=C(N)N)cc1S(C)(=O)=O,outcome,[4],inactive
COC(=O)[C@H]1[C@H]2C[C@@H]3c4[nH]c5cc(OC)ccc5c4CCN3C[C@H]2C[C@@H](OC(=O)c2cc(OC)c(OC)c(OC)c2)[C@@H]1OC,AC50,[12],21.1 µM (active)
CCO[Si](CCCNC(N)=O)(OCC)OCC,outcome,[3],inactive
CCCCCCOCCO,outcome,[12],inactive
CC(C)(O)c1ccc(CNC(=O)c2cccnc2Oc2ccc3nonc3c2)cc1,outcome,[10],inactive
O=C1c2c(O)ccc(Nc3ccc(CCO)cc3)c2C(=O)c2c([N+](=O)[O-])ccc(O)c21,AC50,[15],1.91 µM (active)
same,outcome,[13],inactive
